Screening data as filed in PubChem BioAssay.
DRV1 agonist – activates human resolvin D1 receptor GPR32 | AID 1346428 | CHO-K1 GPR32 beta-arrestin PathHunter luminescence, 90 min; zero percent set by DMSO-only wells | activation, % at 76.9 µM | O75388 | 48,000 tested, 2.5% active;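 active = activation of at least 60% and not above a set upper limit, about 1 call in 100 departs from these limits; inconclusive = activation of 40% to 60%, or above that upper limit; inactive = activation under 40%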; also: 0% is about no effect
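Cells are plated overnight, treated with compounds in DMSO for 90 minutes at 37 °C, and developed with PathHunter detection reagent for 1 hour before luminescence is read; signal reflects beta-arrestin binding to GPR32 in engineered CHO-K1 cells.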
HTT-AS promoter – activators of huntingtin-antisense promoter activity. HEK293 HTT-AS promoter firefly luciferase reporter, 24 h; response scale: percent change from vehicle, -100% = no light. Potency, µM (series often up to 57.5 µM), inactives show at the top dose activity change, positive = activation, usual class: activators. 48,000 tested, 0.24% active. AID 1508624; also: potency is read from the fitted curve at half-maximal effect; nearly all actives have a fitted effect of over 55% in size
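Firefly luciferase readout (Dual-Glo, 10 min RT) after 24 h, 37 °C compound exposure (final up to 57.5 uM) of HEK293 reporter cells cultured 24 h beforehand; PTC124 at 50 uM final as control inhibitor; activity scaled vehicle 0%, zero RLU -100%.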
HTT prom inh – inhibitors of huntingtin promoter activity; HEK293 HTT promoter firefly luciferase reporter, 24 h; Potency, µM (series often up to 57.5 µM), inactives show at the top dose activity change, negative = inhibition, actives largely listed as inhibitors; 48,000 tested, 0.93% active; also: potency is read from the fitted curve at half-maximal effect; nearly all actives have a fitted effect of over 50% in size
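HEK293 Fluc reporter, 2,500 cells/well, 24 h pre-culture; cpds up to 57.5 uM final, 24 h 37 degrees C; Dual-Glo, 10 min RT; normalized vehicle = 0%, zero RLU = -100%.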
NTMT1 inhibitor – inhibitors of human N-terminal methyltransferase NTMT1 | 59,000 tested, 2.5% active | Potency, µM (top dose mostly 114 µM), for the others: top-dose activity change, negative = inhibition, most hits filed as inhibitors | NTMT1 MTase-Glo SAH luminescence, purified enzyme;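 also: potency is read from the fitted curve at half-maximal effect; plate controls were DMSO vehicle for no effect and no enzyme for full effect; nearly all actives have a fitted effect of over 65% in size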
Target sequence (Q9BV86 whole entry, looked up): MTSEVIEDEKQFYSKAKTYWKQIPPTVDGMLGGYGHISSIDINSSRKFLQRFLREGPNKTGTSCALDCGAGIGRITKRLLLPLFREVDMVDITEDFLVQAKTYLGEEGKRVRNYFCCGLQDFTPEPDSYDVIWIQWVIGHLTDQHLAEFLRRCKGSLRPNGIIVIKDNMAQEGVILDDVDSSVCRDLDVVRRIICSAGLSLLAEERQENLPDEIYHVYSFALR
* marks the source's active call; other numbers are inactive results; ? = inconclusive; . = no result shown; ! = a repeat was not active; [ ] = another dose, or the depositor's remark. The list is not random: actives were taken first. Their share in the collection is about 4.6%. Unless noted, calls follow the shape of the dose curve; as a rule, active = well fitted curve in the direction sought with a large enough effect; inconclusive = small, poorly fitted or top-dose-only effect, or another doubt; inactive = no such curve, though single readings can be large; an effect the other way counts as inactive or inconclusive.

SMILES	DRV1 agonist	HTT-AS promoter	HTT prom inh	NTMT1 inhibitor
c1ccc(CN2CCNCC2)cc1	-11.5	-4.6%[222 µM]	-0.1%[222 µM]	100µM*
O=P1(N(CCCl)CCCl)NCCCO1 (stereo not drawn)	8.8	-9.4%	11.2%	35.5µM*!
C[C@H](N)C(=O)c1ccccc1	-47.9	-5.1%[116 µM]	-2.6%[116 µM]	112µM*
CC[C@H](C)[C@H](NC(=O)[C@H]1CCCCN1C)C(=O)N(COC(=O)CC(C)C)[C@H](C[C@@H](OC(C)=O)c1nc(C(=O)N[C@@H](Cc2ccc(O)cc2)C[C@H](C)C(=O)O)cs1)C(C)C	.	.	.	2.3%[1.07 µM]
C=CCN1CC[C@]23c4c5ccc(O)c4O[C@H]2[C@@H](O)CC[C@@]3(O)[C@H]1C5	.	.	.	18.6%[57.5 µM]
C[C@H]1[C@H](O)[C@@H](C)/C=C/C=C/CC/C=C/C=C/C=C/C=C/[C@H](O[C@@H]2O[C@H](C)[C@@H](O)[C@H](N)[C@@H]2O)C[C@@H]2O[C@](O)(C[C@@H](O)[C@H](O)CC[C@@H](O)C[C@@H](O)C[C@@H](O)CC(=O)O[C@H]1C)C[C@H](O)[C@H]2C(=O)O	.	.	.	-27.9%
N#Cc1cc2c(nc1SCC(=O)Nc1ccc(C(F)(F)F)cc1)C1CCN2CC1	20.7	-43.1%	14.1µM*	4.9%
C=C[C@H]1CN2CCC1C[C@H]2[C@H](O)c1ccnc2ccccc12 (stereo partly drawn)	.	.	.	-21.9%[57.5 µM]
CCC1NC(=O)C2C(Cl)C(Cl)CN2C(=O)C(CC)NC(=O)CC(c2ccccc2)NC(=O)C(CO)NC1=O (stereo not drawn)	.	.	.	-2.6%[29.8 µM]
CCN(CC)C(C)C(=O)c1ccccc1 (stereo not drawn)	-7.5	-1.8%	9.5%	23.1%[57.5 µM]
CO/C1=C/C(C)=C\[C@@H](C)[C@@H](O)[C@@H](C)C/C(C)=C\C=C/[C@H](OC)[C@@H]([C@@H](C)[C@@H](O)[C@H](C)[C@@]2(O)C[C@@H](O)[C@H](C)[C@@H](C(C)C)O2)OC1=O	.	.	.	4.3%[29.8 µM]
CC1=C[C@H]2O[C@@H]3[C@H](O)[C@@H](O)[C@](C)([C@@]2(CO)C[C@@H]1O)[C@]31CO1	.	.	.	7.4%[57.5 µM]
CCOc1ccc(CCNC(=O)c2cc3ccccc3n2Cc2ccccn2)cc1OCC	.	.	.	18.9%
CC(=O)OC[C@H]1O[C@@H]([S-])[C@H](OC(C)=O)[C@@H](OC(C)=O)[C@@H]1OC(C)=O.CC[PH+](CC)CC.[Au]	.	.	.	10µM*
C=CC[C@]1(O)CC[C@H]2[C@@H]3CCC4=CC(=O)CCC4=C3C=C[C@@]21C	21.4	-19.9%	-9.7%	22.4µM*
Nc1c(C(=O)Nc2ccc(Cl)c(C(F)(F)F)c2)sc2nc3c(cc12)N1CCC3CC1	?	-72.3%	?	-1.8%
C[C@]12CC[C@H](O[C@@H]3O[C@H](CO)[C@@H](O)[C@H](O)[C@H]3O)CC1CC[C@@H]1C2CC[C@]2(C)[C@@H](C3=CC(=O)OC3)CC[C@]12O (stereo partly drawn)	.	.	.	-10.3%[29.8 µM]
Cc1cccc(C)c1OP(=O)(OCc1c(-c2ccccc2)no[n+]1[O-])Oc1c(C)cccc1C	.	.	.	4.9%
CC(=O)[O][Hg][c]1ccccc1	?	-95.6%	?	2.82µM*
N#Cc1cc2c(nc1SCC(=O)Nc1ccc(Cl)c(C(F)(F)F)c1)C1CCN2CC1	-5.4	-62.8%	15.8µM*	7.6%
C=CCC1=C(C)C(OC(=O)C2C(C=C(C)C)C2(C)C)CC1=O (stereo not drawn)	73.6*	-19.6%[116 µM]	-17.3%[116 µM]	?
CC(C)(O)/C=C/C(=O)[C@](C)(O)[C@H]1[C@H](O)C[C@@]2(C)[C@@H]3CC=C4[C@@H](C=C(O)C(=O)C4(C)C)[C@]3(C)C(=O)C[C@]12C	.	.	.	11.3%[29.8 µM]
O=S(=O)(O)C(F)(F)C(F)(F)C(F)(F)C(F)(F)C(F)(F)C(F)(F)C(F)(F)C(F)(F)F	?	-11.3%[116 µM]	5.2%[116 µM]	22.4µM*
CCN(CC)C(=O)[C@@H]1C=C2c3cccc4[nH]cc(c34)C[C@H]2N(C)C1	-25.3	-20.9%[222 µM]	-7.5%[222 µM]	56.2µM*
CCOC(=O)CC(SP(=S)(OC)OC)C(=O)OCC (stereo not drawn)	-23.9	-4.7%	6.6%	31.6µM*!
C/C=C(\C)C(=O)O[C@@H]1[C@@H](C)[C@]2(O)C3C=C(C)C(=O)[C@@]3(O)CC(CO)=C[C@H]2C2C(C)(C)[C@@]21OC(=O)C(C)CC (stereo partly drawn)	.	.	.	0.3%[29.8 µM]
